# Screens deposited in PubChem by several laboratories.
# IDE cell inh – cellular human IDE inhibition; inhibition, % at 5.59 µM; P14735; 0.41% of 320,000 active; HEK cells, FAbetaB cleavage, fluorescence polarization; AID 434962;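 active = percent inhibition above the average of all tested compounds plus 3 SD, set per screening campaign, cut at about 16% in these data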;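 note: IDE supplied by intact live HEK cells; FP after avidin binding of uncleaved biotin substrate so inhibition keeps polarization high; 0% = DMSO wells and 100% = 60 µM reference IDE inhibitor Ii1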
# Target sequence (P14735 whole entry, looked up): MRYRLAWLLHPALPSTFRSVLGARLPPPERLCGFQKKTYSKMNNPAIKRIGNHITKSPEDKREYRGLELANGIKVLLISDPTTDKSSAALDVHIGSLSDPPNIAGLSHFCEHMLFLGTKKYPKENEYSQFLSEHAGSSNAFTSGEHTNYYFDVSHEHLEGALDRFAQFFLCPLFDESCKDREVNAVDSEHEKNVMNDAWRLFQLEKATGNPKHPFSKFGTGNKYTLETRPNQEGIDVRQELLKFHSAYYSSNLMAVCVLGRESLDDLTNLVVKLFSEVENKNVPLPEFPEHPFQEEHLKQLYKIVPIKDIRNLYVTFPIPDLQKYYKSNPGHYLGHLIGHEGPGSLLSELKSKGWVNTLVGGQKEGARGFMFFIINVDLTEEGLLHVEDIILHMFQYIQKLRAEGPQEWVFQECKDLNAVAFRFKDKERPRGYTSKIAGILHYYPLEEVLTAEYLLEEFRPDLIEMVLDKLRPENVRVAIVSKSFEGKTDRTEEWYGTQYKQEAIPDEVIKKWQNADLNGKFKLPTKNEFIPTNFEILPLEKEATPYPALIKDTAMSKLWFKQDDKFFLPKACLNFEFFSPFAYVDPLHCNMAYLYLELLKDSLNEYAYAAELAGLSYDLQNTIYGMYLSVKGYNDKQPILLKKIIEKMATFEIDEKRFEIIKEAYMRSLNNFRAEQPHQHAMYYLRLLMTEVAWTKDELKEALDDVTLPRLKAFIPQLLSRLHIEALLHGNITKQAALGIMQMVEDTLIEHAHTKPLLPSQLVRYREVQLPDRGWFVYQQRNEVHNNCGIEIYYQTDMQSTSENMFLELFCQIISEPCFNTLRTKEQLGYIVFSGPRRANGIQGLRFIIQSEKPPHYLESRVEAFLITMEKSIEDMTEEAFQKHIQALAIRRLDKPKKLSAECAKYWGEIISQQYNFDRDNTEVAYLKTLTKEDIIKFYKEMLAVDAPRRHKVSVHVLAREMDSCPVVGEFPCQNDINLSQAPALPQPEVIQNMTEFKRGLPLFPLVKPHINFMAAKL
# LANA-H2B inh – blocks KSHV LANA binding to histone H2A/H2B; 0.6% of 320,000 active; Q9QR71; inhibition, % (no concentration beside the values); cell-free LANA-H2A/H2B peptide, fluorescence polarization; AID 2629; in the data active = inhibition mostly above about 10%, no sharp cut-off; inactive = mostly below about 6.7%
# HDAC3 inhib – inhibitors of human histone deacetylase 3; O15379; recombinant HDAC3, fluorogenic peptide/trypsin coupled, fluorescence; inhibition, % at 8.3 µM; 0.15% of 320,000 active; AID 2718; in the data active = inhibition above about 26%, passing the limit was not always enough
# IDE act – boosts human insulin-degrading enzyme activity in HEK cells. P14735. FAbeta-B cleavage, fluorescence polarization; 0% vehicle, 100% cell-free pure enzyme wells. activation, % at 5.96 µM. 0.073% of 340,000 active;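 active = activation above the mean of all tested compounds plus 3 SD, set per screening campaign, cut at about 17% in these data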
# IDE inh confirm – confirmation of human insulin-degrading enzyme inhibitors in cells; shares compounds with IDE cell inh; HEK cells, FAbetaB cleavage, fluorescence polarization; inhibition, % at 5.59 µM; 51% of 1,200 active; AID 435028;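 active = mean inhibition across triplicate wells above the cutoff set by the earlier primary insulin-degrading enzyme screen, cut at about 16% in these data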;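 note: 0% = DMSO wells and 100% = 60 µM reference IDE inhibitor Ii1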
# HEK cytotox – kills HEK cells in IDE inhibitor counter-screen; shares compounds with IDE cell inh; HEK293 cytotoxicity, ATP luminescence; inhibition, % at 5.59 µM; 28% of 1,200 active; in the data active = inhibition above about 22%;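 note: 0% = vehicle wells and 100% = reference cytotoxic drug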
# * = called active by the depositor; · = no result given. Only some compounds are listed: those with a hit (about 1.1% of all), similar ones and a draw of the others.
SMILES,IDE cell inh,LANA-H2B inh,HDAC3 inhib,IDE act,others
CCc1ccc(Nc2n[n+](-c3ccccc3)c(-c3ccc(N(CC)CC)cc3)s2)cc1,19*,-11,10,-8,IDE inh confirm=23*;HEK cytotox=58*
CCc1sc(C(=O)Nc2nc(-c3ccccn3)cs2)cc1C,19*,8,0,-6,IDE inh confirm=6;HEK cytotox=50*
O=C(OCCN1C(=O)c2cccc3c(N4CCOCC4)ccc(c23)C1=O)c1ccc(Cl)cc1Cl,49*,30*,3,-46,IDE inh confirm=48*;HEK cytotox=61*
CC(C)Cn1c(N)c(C(=O)COC(=O)c2nccnc2N)c(=O)n(C)c1=O,-5,1,-86,3,
CS(=O)(=O)Nc1nc2n(n1)C(c1ccccc1)C=C(c1ccc(Br)cc1)N2 (stereo not drawn),63*,14,-21,-64,IDE inh confirm=79*;HEK cytotox=7
N#C/C(=C\c1ccc(C#N)cc1)C(=O)c1ccccc1,·,-1,-3,3,
COc1ccc(Cl)cc1C(=O)NCC(=O)OCc1ccccc1,20*,3,0,-12,IDE inh confirm=10;HEK cytotox=9
O=C(CNC(=O)N1CC(=O)Nc2ccccc21)NCc1cccc(Cl)c1,2,-4,-6,-3,
COc1ccc(CN(C)CC(=O)Nc2ccccc2C(=O)NC2CC2)cc1F,5,15,3,1,
N#C/C(=C\c1ccc(O)c(O)c1)C(=O)Nc1ccccc1,26*,2,6,-43,IDE inh confirm=50*;HEK cytotox=10
COc1cc(C2CC(=O)N3CN(Cc4ccco4)CSC3=C2C#N)ccc1OCc1ccccc1 (stereo not drawn),1,15,4,-12,
Cc1c(-c2cccc(Cl)c2)nc2ccccc2c1C(=O)OCC(=O)Nc1ccc2c(c1)OCO2,17*,0,3,-4,IDE inh confirm=0;HEK cytotox=23*
Cc1[nH]n(-c2ccccc2)c(=S)c1C=Nc1cccc([N+](=O)[O-])c1,25*,-5,55*,-13,IDE inh confirm=2;HEK cytotox=8
OCCCNc1ncnc2c1[nH]c1ccccc12,5,-2,-13,-5,
N#C/C(=C\c1ccc(N2CCOCC2)o1)c1nc2ccccc2[nH]1,20*,·,·,-151,IDE inh confirm=26*;HEK cytotox=29*
O=C(/C=C/c1ccc(OCc2cccc(Cl)c2)cc1)N1CCOCC1,18*,-2,2,-6,IDE inh confirm=10;HEK cytotox=18
Cc1ccc(S(=O)(=O)N2CCN(C(=O)CC(C)n3cncn3)CC2)cc1 (stereo not drawn),-7,1,0,4,
c1ccc(C(CN2CCCCC2)Oc2ccccn2)cc1 (stereo not drawn),·,·,·,5,
CCOC(=O)/C(C#N)=C\C=C1C=CN(C)C=C1,52*,-21,13,-38,IDE inh confirm=38*;HEK cytotox=11
Cc1ccc(O)c(C(=O)c2cc(C#N)c(=O)n(-c3nccs3)c2)c1,51*,0,-6,-43,IDE inh confirm=65*;HEK cytotox=10
O=C1C=CC2=C3c4cc(O)c(O)cc4CC3(O)COC2=C1O (stereo not drawn),·,·,·,1,
CCN1C(=O)/C(=C\N2CCN(C(=O)c3ccco3)CC2)SC1=S,-3,-5,5,4,
CC(C)C(C(=O)Nc1ccc2c(c1)OCCOCCOCCOCCO2)N1C(=O)c2ccccc2C1=O (stereo not drawn),-2,-1,2,-1,
CCC(/C=C1\Sc2ccc(OC)cc2N1CC)=C\c1sc2ccc(OC)cc2[n+]1CCCS(=O)(=O)[O-],3,0,4,1,
N#Cc1ccsc1NC(=O)C1CCN(C(=O)c2ccc(Cl)cc2)CC1,1,0,-10,2,
SMILES,IDE cell inh,LANA-H2B inh,HDAC3 inhib,IDE act,others
COc1ccc(C2C=C(Nc3ccccc3)C(=O)N2c2ccccc2)cc1OC (stereo not drawn),17*,1,0,0,IDE inh confirm=-1;HEK cytotox=23*
COc1ccc(CCC(=O)Nc2cccc(S(=O)(=O)N(C)C)c2)cc1OC,1,4,-1,3,
N#C/C(=C/c1ccc(O)c(O)c1)C(=O)NCc1ccc(Cl)cc1,24*,5,6,-32,IDE inh confirm=33*;HEK cytotox=9
Cc1cccc(OCC(=O)NCC(=O)N/N=C/c2c(C)[nH]c3ccccc23)c1,16*,2,-1,0,IDE inh confirm=0;HEK cytotox=17
CN1CCN(c2ccc(Nc3ccnc4cc(Cl)ccc34)cc2)CC1,11,3,2,-18,
CC(=O)c1cc2c(C)c(C(=O)c3ccccc3)oc2cc1O,35*,-1,3,-63,IDE inh confirm=87*;HEK cytotox=15
N#C/C(=C\c1ccc(N2CCCCC2)o1)C(N)=O,32*,-34,7,-50,IDE inh confirm=50*;HEK cytotox=10
C=COCCNC(=S)N1CCOCCOCCN(C(=S)NCCOC=C)CCOCCOCC1,-4,1,3,3,
CCn1nc(NS(=O)(=O)c2ccc([N+](=O)[O-])cc2)c2cc3ccccc3nc21,9,-5,7,-3,
O=C(OCN1C(=O)C(=O)c2ccccc21)c1ccc(Cl)cc1,-2,-6,-16,-1,
COc1ccc(NC(=O)c2ccc(-c3ccccc3)cc2)cc1S(=O)(=O)N1CCOCC1,22*,-4,-3,-25,IDE inh confirm=19*;HEK cytotox=61*
CC(=O)Nc1ccc(N2C(=O)c3cccc4c(O)ccc(c34)C2=O)cc1,95*,14,-7,-30,IDE inh confirm=26*;HEK cytotox=3
CCN1CCN(C2=C(NS(=O)(=O)c3ccc(NC(C)=O)cc3)C(=O)c3ccccc3C2=O)CC1,-3,-2,1,-1,
CCCC[n+]1c2ccccc2cc2ccccc21,16*,-2,-19,-10,IDE inh confirm=6;HEK cytotox=40*
COc1ccc(CNC(=O)c2cccc(S(=O)(=O)N3CCN(c4ccc(F)cc4)CC3)c2)cc1,·,·,·,-3,
CC(C)N1CCC(=O)NC1=O,·,·,·,5,
O=C(OCc1c(-c2ccccc2)ncc2ccccc12)N1CCOCC1,1,-4,5,0,
CCOc1ccc(OCCC(=O)N(CC(C)C)c2c(N)n(Cc3ccccc3)c(=O)[nH]c2=O)cc1,·,·,·,2,
Cc1ccc(S(=O)(=O)N2CCN(C(=O)COC(=O)c3nc(Cl)ccc3Cl)CC2)c(C)c1,·,·,·,8,
Cc1ccc(S(=O)(=O)N=S(CCO)CCO)cc1,-5,7,-6,6,
O=C(CSc1nnc(-c2ccc(F)cc2)c2ccccc12)Nc1ccccc1Cl,7,5,0,7,
Cc1ccc(C(=O)NCC(c2ccc(F)cc2)N2CCOCC2)cc1 (stereo not drawn),3,4,3,9,
Cc1cc2cc(C(c3nnnn3Cc3ccccc3)N3CCc4ccccc43)c(=O)[nH]c2cc1C (stereo not drawn),16*,-2,4,1,IDE inh confirm=3;HEK cytotox=9
O=C(CS(=O)(=O)c1ccccc1)N1CCc2ccccc21,-5,-6,-1,0,
Cc1cccc(N2CCN(C(=O)CSCc3c(C)noc3C)CC2)c1C,17*,7,4,-3,IDE inh confirm=0;HEK cytotox=65*
COc1ccc(C(=O)OC(C)C(=O)NCC2CCCCC2)cc1S(=O)(=O)N1CCOCC1 (stereo not drawn),-1,-2,0,5,
